Inconclusive results are not listed. Calls of active or inactive are those of the source. Unless noted, cut-off not given; nearly all actives show AC50 up to about 26 µM.
Experiments:
[1] = growth inhibition of DIPG glioma cells, dose response, cell-based, SU-DIPG-XVII, MIPE5.0, CellTiter-Glo, qHTS (AID 1347060); conditions: SU-DIPG-XVII viability, CellTiter-Glo ATP luminescence;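 on AC50: cells exposed to compound for 48 hours before viability readout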
[2] = growth inhibition of DIPG glioma cells, dose response, cell-based, SU-DIPG-XIII, MIPE4.0, CellTiter-Glo, qHTS (AID 1347061; cut-off not given, nearly all actives have AC50 up to about 37 µM;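 further: cells exposed to compound for 48 hours before readout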); conditions: SU-DIPG-XIII viability, CellTiter-Glo ATP luminescence
[3] = SU-DIPG-VI glioma cell viability, MIPE4.0 library, CellTiter-Glo luminescence, qHTS (AID 1347066; cut-off not given, nearly all actives have AC50 up to about 30 µM;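 further: cells exposed to compound for 48 hours before readout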); conditions: CellTiter-Glo ATP luminescence
[4] = SU-DIPG-XXV glioma cell viability, MIPE5.0 library, qHTS (AID 1347068; cut-off not given, nearly all actives have IC50 up to about 30 µM;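 on IC50: cells exposed to compound for 48 hours before viability readout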)
[5] = system: Hepatitis C virus NS3 helicase; experiment: HCV NS3 helicase inhibitors, primary screen, biochemical, fluorescence polarization, LOPAC1280 library (AID 687035; in the data active means inhibition above about 37%); conditions: Purified HCV NS3 helicase, Cy5-dT15 ssDNA binding fluorescence polarization; stronger effect = higher value; concentration not given here
[6] = Cy5 fluorescence quenching or enhancement artefacts, artefact control for HCV NS3 helicase inhibitor project, biochemical, LOPAC1280 (AID 687037; call rule not given here); conditions: Cy5-DNA-NS3h complex fluorescence interference counterscreen
[7] = system: Aerobactin synthetase IucA (Klebsiella pneumoniae, hypervirulent); experiment: IucA enzyme inhibition, biochemical, LOPAC library, absorbance readout (AID 1346212; call rule not given here;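 further: 100% = no compound wells and 0% = no enzyme wells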); conditions: IucA enzyme assay, absorbance (OD) readout; stronger effect = lower value;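 tested at 8 µM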
[8] = growth inhibition of DIPG glioma cells, dose response, cell-based, JHH-DIPG-1, MIPE4.0, CellTiter-Glo, qHTS (AID 1347062; cut-off not given, nearly all actives have AC50 up to about 27 µM;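 on AC50: cells exposed to compound for two days before readout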); conditions: JHH-DIPG-1 viability, CellTiter-Glo ATP luminescence
[9] = growth inhibition of DIPG glioma cells, dose response, cell-based, SU-DIPG-XIII, MIPE5.0, CellTiter-Glo, qHTS (AID 1347064; cut-off not given, nearly all actives have AC50 up to about 23 µM;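 on AC50: cells exposed to compound for 48 hours before the viability read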); conditions: SU-DIPG-XIII viability, CellTiter-Glo ATP luminescence
[10] = viability loss in pontine glioma line – cell-based, SU-DIPG-XXV, MIPE5.0, CellTiter-Glo, qHTS, dose response (AID 1347065); conditions: CellTiter-Glo ATP luminescence;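 further: cells exposed to compound for 48 hours before ATP readout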
[11] = JHH-DIPG-1 glioma cell viability, MIPE5.0 library, CellTiter-Glo luminescence, qHTS (AID 1347067); conditions: JHH-DIPG-1 glioma viability, CellTiter-Glo ATP luminescence;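 further: cells exposed to compound for 48 hours before readout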
[12] = growth inhibition of DIPG glioma cells, dose response, cell-based, SU-DIPG-IV, MIPE4.0, CellTiter-Glo, qHTS (AID 1347063; cut-off not given, nearly all actives have AC50 up to about 30 µM;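 further: compound exposure lasted 48 hours before the viability readout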); conditions: SU-DIPG-IV viability, CellTiter-Glo ATP luminescence
[13] = sensitizers of A549 cells to miR-34 induction, primary screen, imaging, A549 dox-inducible miR-34, nuclei and caspase counts (AID 1347080;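 active means compounds whose cell count with miR-34 switched on is under 0.7 times the count with it off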); conditions: A549 miR-34 inducible, Hoechst nuclei count, 48 h
[14] = survival rescue of mitochondrial mutant cells in low glucose, primary screen, MELAS cybrids, Rieske KO mouse fibroblasts, CellTiter-Glo (AID 1508586;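 active means mean z-score across replicates of 1.96 or higher in either the MELAS or the Rieske mutant cell line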;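 further: z relative to plate mean and SD of compound and empty wells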)
[15] = circadian clock period modulators, cell-based, LOPAC library, luminescence reporter (AID 2774; call rule not given here;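 further: values are relative to mean of DMSO wells on each plate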); conditions: circadian reporter cells, at 7 µM, actives lie on both sides
[16] = stronger effect = lower value, cell number ratio, induced over uninduced
[17] = measured here: relative caspase fold change +Dox/-Dox
[18] = measured here: total cells with miR-34 induction, stronger effect = lower value
[19] = measured here: total cells without miR-34 induction
[20] = MELAS cybrid survival, CellTiter-Glo 48 h, stronger effect = higher value
[21] = Rieske KO mouse fibroblast survival, CellTiter-Glo 72 h

CC(C)[C@H]1C(=O)N[C@H](CO)Cc2c[nH]c3cccc(c23)N1C
inactive: outcome [1] | outcome [2] | outcome [3] | outcome [4]

C=CCN(C1=NCCN1)c1c(Cl)cccc1Cl
inactive: inhibition [5] -4% | fluorescence ratio (interference) [6] 1 | remaining activity [7] 95.7%

O=C(Oc1ccc([N+](=O)[O-])cc1)N1CCN(Cc2cccc(Oc3ccccc3)c2)CC1
active: AC50 [2] 11.8 µM
inactive: outcome [1] | outcome [8] | outcome [9] | outcome [10] | outcome [3] | outcome [11]

C/C(=C\c1csc(C)n1)[C@@H]1C[C@@H]2O[C@]2(C)CCC[C@H](C)[C@H](O)[C@@H](C)C(=O)C(C)(C)[C@@H](O)CC(=O)O1
inactive: outcome [2] | outcome [8] | outcome [12] | outcome [9] | outcome [3]
active: AC50 [1] 0.00263 µM | AC50 [10] 0.00166 µM

CC(=O)O[C@@]12CO[C@@H]1C[C@H](O)[C@@]1(C)C(=O)[C@H](O)C3=C(C)[C@@H](O)C[C@@](O)([C@@H](OC(=O)c4ccccc4)[C@H]21)C3(C)C
inactive: outcome [2] | outcome [3] | outcome [11] | outcome [4]
active: AC50 [1] 23.5 µM

CCOP(=O)(OCC)C(C)NC(=O)N(CCCl)N=O (centres undefined)
inactive: outcome [1] | outcome [2] | outcome [8] | outcome [9] | outcome [10] | outcome [3] | outcome [11] | outcome [4]

CC(C)(O)/C=C\C(=O)[C@](C)(O)[C@H]1[C@H](O)C[C@]2(C)[C@@H]3CC=C4[C@@H](C=C(O)C(=O)C4(C)C)[C@]3(C)C(=O)C[C@@]12C
active: AC50 [1] 0.0661 µM | AC50 [2] 18.7 µM | AC50 [8] 0.105 µM | AC50 [12] 0.0296 µM | AC50 [9] 0.0525 µM | AC50 [10] 0.0295 µM | AC50 [3] 8.33 µM | AC50 [11] 0.0525 µM | IC50 [4] 0.148 µM

COc1cc2cc(c1Cl)N(C)C(=O)C[C@H](OC(=O)C(C)C)[C@]1(C)O[C@@H]1[C@H](C)[C@@H]1C[C@@](O)(NC(=O)O1)[C@H](OC)/C=C/C=C(\C)C2
active: AC50 [9] 0.0332 µM | AC50 [10] 0.00662 µM | AC50 [11] 0.00742 µM
inactive: outcome [1] | outcome [2] | outcome [8] | outcome [12] | outcome [3]

Cc1ccccn1.[Cl][Pt][Cl].[NH2-]
inactive: outcome [1] | outcome [2] | outcome [10] | outcome [4]

O=C1C=CC[C@@H]2[C@H]3CCCN4CCC[C@@H](CN12)[C@@H]34
inactive: outcome [1] | outcome [2] | outcome [9] | outcome [10] | outcome [3] | outcome [11] | outcome [4]

Clc1ccccc1C(c1ccccc1)(c1ccccc1)n1cccn1
active: AC50 [1] 23.5 µM | AC50 [10] 33.2 µM | AC50 [11] 23.5 µM
inactive: outcome [2] | outcome [3] | outcome [4]

COC(=O)[C@]12CCC(C)(C)C[C@H]1[C@H]1C(=O)C=C3[C@@]4(C)C=C(C#N)C(=O)C(C)(C)[C@@H]4CC[C@@]3(C)[C@]1(C)CC2
active: AC50 [1] 3.72 µM | AC50 [2] 2.64 µM | AC50 [8] 0.59 µM | AC50 [12] 0.469 µM | AC50 [9] 3.72 µM | AC50 [10] 2.09 µM | AC50 [3] 0.743 µM | AC50 [11] 0.833 µM | IC50 [4] 10.5 µM

O=C(O)C(=O)c1cn(Cc2ccccc2)c2ccc(-c3ccc(OC(F)(F)F)cc3)cc12
inactive: outcome [1] | outcome [2] | outcome [8] | outcome [12] | outcome [10] | outcome [3] | outcome [11] | outcome [4]

Cc1[nH]nc2ccc(-c3cncc(OC[C@@H](N)Cc4c[nH]c5ccccc45)c3)cc12
active: AC50 [1] 0.833 µM | AC50 [2] 4.69 µM | AC50 [8] 0.59 µM | AC50 [12] 3.72 µM | AC50 [9] 0.742 µM | AC50 [10] 0.742 µM | AC50 [3] 14.8 µM | AC50 [11] 0.525 µM | IC50 [4] 1.86 µM

CCN1CCN(C(=O)Cc2ccc(Nc3ncc(F)c(Nc4ccc(C(=O)Nc5ccccc5Cl)cc4)n3)cc2)CC1
869: cell count [13, 19]
inactive: outcome [2] | fold change [13, 16] 0.811
0.731: fold change [13, 17]
active: AC50 [1] 1.86 µM | AC50 [8] 10.5 µM | AC50 [12] 8.33 µM | AC50 [9] 6.61 µM | AC50 [10] 1.05 µM | AC50 [3] 5.9 µM | AC50 [11] 3.72 µM | IC50 [4] 23.5 µM | z-score [14, 20] 2.83
-1.29: z-score [14, 21]
705: cell count [13, 18]

COCC1(CO)C(=O)C2CCN1CC2 (centres undefined)
active: AC50 [1] 23.5 µM | AC50 [2] 20.9 µM | AC50 [8] 20.9 µM | AC50 [12] 18.7 µM | AC50 [9] 8.33 µM | AC50 [10] 16.6 µM | AC50 [11] 10.5 µM
inactive: outcome [4]

COc1ccc2c(c1)[C@@]13CCCC[C@H]1[C@@H](C2)NCC3
inactive: period change [15] -0.085 h | inhibition [5] -5% | fluorescence ratio (interference) [6] 1 | remaining activity [7] 108%

CSCC[C@@H](NC(=O)[C@@H](Cc1ccccc1)NC(=O)CNC(=O)CNC(=O)[C@@H](N)Cc1ccc(O)cc1)C(=O)O
inactive: outcome [1] | outcome [2] | outcome [8] | outcome [12] | outcome [9] | outcome [10] | outcome [11] | outcome [4]

CCc1c(C(=O)C(N)=O)c2c(OCC(=O)O)cccc2n1Cc1ccccc1
0.396: z-score [14, 21]
inactive: outcome [1] | outcome [2] | outcome [8] | outcome [12] | outcome [9] | outcome [10] | outcome [3] | outcome [11] | outcome [4] | fold change [13, 16] 0.89 | z-score [14, 20] -0.413
8710: cell count [13, 19]
7750: cell count [13, 18]
1.11: fold change [13, 17]
